In PubChem BioAssay (NCI):
About 83,000 compounds went through this panel and 20% of them were active in at least one assay; those are over-represented in the sample as a whole.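 Note: values are percent growth. 100 is the growth of untreated cells, values between 100 and 0 indicate rising inhibition; between -100 and 0 indicates cell death.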 A number with no mark means an inactive call. Activity calls are given as the source filed them. The calls were made as follows: active = growth percent below 10; inactive = the rest.

Columns and labels:
Test in all cases: NCI-60 one-dose screen, 48 h (100 = growth as untreated, 0 = no growth, -100 = all killed)
HCT-15 colon = settings: 10 µM unless noted
HT29 colon = settings: 10 µM unless noted
SNB-75 CNS = settings: 10 µM unless noted
SNB-19 CNS = settings: 10 µM unless noted
U251 CNS = settings: 10 µM unless noted
PC-3 prostate = settings: 10 µM unless noted
SK-MEL-5 melanoma = settings: 10 µM unless noted
UACC-62 melanoma = settings: 10 µM unless noted
LOX IMVI melanoma = settings: 10 µM unless noted
SK-MEL-28 melanoma = settings: 10 µM unless noted
SK-MEL-2 melanoma = settings: 10 µM
EKVX NSCLC = settings: 10 µM unless noted
SN12C renal = settings: 10 µM unless noted
UO-31 renal = settings: 10 µM unless noted
TK-10 renal = settings: 10 µM unless noted
ACHN renal = settings: 10 µM unless noted
CAKI-1 renal = settings: 10 µM unless noted
A498 renal = settings: 10 µM unless noted
CCRF-CEM leukemia = settings: 10 µM unless noted
MOLT-4 leukemia = settings: 10 µM unless noted

Row | Compound | growth (HCT-15 colon) | growth (HT29 colon) | growth (SNB-75 CNS) | growth (SNB-19 CNS) | growth (U251 CNS) | growth (PC-3 prostate) | growth (SK-MEL-5 melanoma) | growth (UACC-62 melanoma) | growth (LOX IMVI melanoma) | growth (SK-MEL-28 melanoma) | growth (SK-MEL-2 melanoma) | growth (EKVX NSCLC) | growth (SN12C renal) | growth (UO-31 renal) | growth (TK-10 renal) | growth (ACHN renal) | growth (CAKI-1 renal) | growth (A498 renal) | growth (CCRF-CEM leukemia) | growth (MOLT-4 leukemia)
1 | CCN(CC)CCCC(C)Nc1cc(-c2ccc(C(F)(F)F)cc2)c(C#N)c2nc3ccccc3n12 (centres undefined) | 3.48% (active) | -2.76% (active) | -56.1% (active) | 34.9% | 3.09% (active) | 22.1% | -89.9% (active) | -67.3% (active) | -80.6% (active) | -64.7% (active) | 79.3% | 35.6% | -30.3% (active) | -76.5% (active) | 68.2% | -65.2% (active) | 52.2% | 87.5% | -7.3% (active) | -28.2% (active)
2 | O=C(Nc1ccc(N=Nc2ccccc2)cc1)c1cccc2ccccc12 | 21.8% | 35.4% | 39.3% | 67.3% | 63.6% | 54.8% | 59% | 34.6% | 64.4% | 67.5% | 56.4% | 71.5% | 78.8% | 68.3% | 76.2% | 77.5% | 70.8% |  | 49.8% | 37.2%
3 | CC1(C=O)NC(=O)NC1=O (centres undefined) | 101% | 99.2% | 92.8% | 103% | 82% | 88% | 102% | 99.2% | 100% | 112% | 106% | 99.6% | 97.8% | 96% | 100% | 104% | 98.6% |  | 95.7% | 89.9%
4 | COc1ccc(CCCc2c3[n+](cc4c(OC)c(OC)ccc24)CCc2cc4c(cc2-3)OCO4)cc1 | 102% | 47.2% | 88.3% | 60.4% | 40.8% | 58.2% | 39% | 49.7% | 57.8% | 63.1% | 60.1% | 78.3% | 69% | 93.2% | 66.4% | 96.2% | 98.3% |  | 64.7% | 76.8%
5 | CCN(CC)Cc1cc(Nc2cc(C(F)(F)F)c(C#N)c3nc4ccccc4n23)ccc1O | 6.22% (active) | 5.33% (active) | 13.5% | 18.5% | 8.94% (active) | 6.16% (active) | -36.4% (active) | 9.53% (active) | 12.2% | 29.6% | 4.36% (active) | 15.8% | 5.86% (active) | -17.4% (active) | 10.6% | 4.68% (active) | 6.96% (active) | -14.2% (active) | 5.56% (active) | 4.11% (active)
6 | CC1(O)CCC(Nc2cc(-c3ccc(C(F)(F)F)cc3)c(C#N)c3nc4ccccc4n23)CC1 (centres undefined) | 58.6% | 60.7% | 41.4% | 70.3% | 67.9% | 35.5% | 5.75% (active) | 77.1% | 55% | 89.3% | 73.4% | 54.1% | 63.9% | 47.1% | 71.4% | 59.8% | 54.6% | 46.8% | 64.9% | 27.5%
7 | CC(C)n1c(NCCc2ccc(O)c(O)c2)nc2c1c(=O)n(C)c(=O)n2C | 98.8% | 98.1% | 80.2% | 101% | 97.5% | 89.3% | 92.8% | 94.4% | 95.2% | 102% | 107% | 101% | 98.4% | 87.3% | 84.6% | 99.3% | 88.1% |  | 99.6% | 105%
8 | COC(=O)[C@]12CC[C@@H](C)[C@H](C)[C@@H]1C1=CC[C@@H]3[C@@]4(C)C(C=O)=C[C@@](C)(COS(C)(=O)=O)C4=CC[C@@]3(C)[C@]1(C)CC2 | -80.5% (active) | -63.2% (active) | -25.1% (active) | -5.33% (active) | -93.6% (active) | -19.9% (active) | -98.2% (active) | -73.4% (active) | -98.7% (active) | -72.3% (active) | -40.3% (active) | -39.2% (active) | -37.8% (active) | -93.8% (active) | -54.7% (active) | -82.8% (active) | -43.9% (active) |  | -1.17% (active) | 0.901% (active)
9 | COc1cnc2c(c1)C(=O)c1c-2n(CCCN2CCC(O)CC2)c(=O)c2cc(Cl)ccc12 | -71.5% (active) | -54.6% (active) | 49.1% | 34.2% | -76.7% (active) | 41.9% | 50.7% | 24.5% | -86.3% (active) | 102% | 107% | 67.7% | 30.5% | 15% | 82.8% | 8.76% (active) | 20.1% | -3% (active) | 0.479% (active) | -7.04% (active)
10 | CCNCCNc1cc(-c2ccc(Cl)c(Cl)c2)c(C#N)c2nc3ccccc3n12 | -84% (active) | -87.3% (active) | -88.4% (active) | -74.2% (active) | -95.5% (active) | -83% (active) | -93.5% (active) | -74.2% (active) | -93.4% (active) | -81% (active) | -83.1% (active) | -80% (active) | -68.9% (active) | -84% (active) | -84.3% (active) | -90.5% (active) | -95.4% (active) | -76.6% (active) | -30.3% (active) | -43.4% (active)
11 | COc1c(C(NC(=O)c2ccccc2)c2sccc2C)cc(Cl)c2cccnc12 (centres undefined) | 101% | 94.1% | 88.4% | 118% | 88.6% | 83.2% | 98.4% | 93% | 98.1% | 114% | 108% | 100% | 94.1% | 89.9% | 98.4% | 104% | 95.4% |  | 83.9% | 85.7%
12 | CCc1nc2cc(/C=C/C(=O)NO)c(F)cc2c(=O)n1CCc1ccccc1 | 25.9% | 13.2% | 29.3% | 19.7% | 1.61% (active) | 16.9% | -10.1% (active) | -33.5% (active) | -57.8% (active) | 20.3% | 35% | 20.6% | 3.45% (active) | -28.7% (active) | -5.84% (active) | 1.28% (active) | -1.21% (active) | -16.5% (active) | 2.77% (active) | -2.57% (active)
13 | CC(C)(C)CC(C)(C)Nc1c(-c2c(O)c3ccccc3oc2=O)nc2c(Cl)cc(C(F)(F)F)cn12 | 107% | 105% | 85.7% | 101% | 101% | 79.6% | 97.8% | 93.4% | 98.1% | 113% | 102% | 97.3% | 91.6% | 70.7% | 96.4% | 97.3% | 87.6% | 62% | 89.1% | 82.6%
14 | COc1ccc(-n2c(=O)c3ccccc3n(Cc3ccc(C(=O)NO)cc3)c2=O)cc1 | 61.3% | 29.6% | 11% | 18.1% | -40.2% (active) | -24.6% (active) | 6.91% (active) | -30.8% (active) | -71.5% (active) | -17.4% (active) | 14.2% | 16.7% | 33.6% | 55% | 19.6% | 50.3% | 64.9% | -2.54% (active) | 3.15% (active) | -10.1% (active)
15 | C=C1C(=O)O[C@H]2[C@H]1CC/C(C=Nc1c(N)cc(C(F)(F)F)cc1C(F)(F)F)=C\CC[C@@]1(C)O[C@@H]21 | -31.1% (active) | -15.2% (active) | 48.6% | 36.8% | 8.57% (active) | -12.8% (active) | -43.6% (active) | -57.1% (active) | -87.5% (active) | -17.2% (active) | -39.1% (active) | -36.2% (active) | -43.2% (active) | -89.8% (active) | -41% (active) | -89.4% (active) | -59.3% (active) | 34.8% | 4.15% (active) | -13.5% (active)
